Bioassay records as filed in PubChem BioAssay.
Most compounds without a hit are left out; they make up all but 2.3% or so of the library.
M1 PAM – human CHRM1 positive allosteric modulation. P11229. CHO-K1 hM1, Fluo-8 calcium fluorescence, ACh EC20; 0% = ACh EC20, 100% = maximal ACh. AID 588819. activation, % at 3 µM. 360,000 tested, 0.088% active; in the data active = activation above about 19%, passing the limit was not always enough
Target sequence (P11229 whole entry, looked up): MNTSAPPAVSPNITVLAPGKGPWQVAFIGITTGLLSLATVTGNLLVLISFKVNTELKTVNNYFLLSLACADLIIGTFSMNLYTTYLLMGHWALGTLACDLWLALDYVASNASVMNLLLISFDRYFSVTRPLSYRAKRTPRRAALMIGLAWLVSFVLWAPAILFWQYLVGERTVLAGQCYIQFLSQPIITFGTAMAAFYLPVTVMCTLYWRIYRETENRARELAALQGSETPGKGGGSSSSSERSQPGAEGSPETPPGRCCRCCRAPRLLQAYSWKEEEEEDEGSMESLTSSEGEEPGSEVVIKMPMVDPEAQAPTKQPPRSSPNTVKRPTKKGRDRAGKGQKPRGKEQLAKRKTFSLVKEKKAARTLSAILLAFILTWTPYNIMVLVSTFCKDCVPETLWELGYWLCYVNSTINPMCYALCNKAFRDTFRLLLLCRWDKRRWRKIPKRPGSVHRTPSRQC
M1 ag parental – M1 agonist counterscreen hit in parental CHO-K1 cells; Fluo-8 calcium fluorescence; scaled to maximal ATP response, vehicle zero; activation, % at 3 µM; 360,000 tested, 0.48% active; in the data active = activation above about 15%;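 note: untransfected CHO-K1 host cells lacking M1 receptor as counterscreen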
M1 PAM parental – nonselective activator or artifact in parental CHO-K1 calcium assay; ATP EC20, Fluo-8 calcium fluorescence; 0% at ATP EC20, 100% at ATP max; activation, % at 3 µM; 360,000 tested, 0.02% active;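 active = activation above the run cutoff, the mean activation of all test compounds plus 3 SD, cut at about 40% in these data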;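 note: peak over basal fluorescence ratio in a 140 s read after ATP addition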
M1 ag – activates human CHRM1 receptor. P11229. activation, % at 3 µM. AID 588814. CHO-K1 hM1, Fluo-8 calcium fluorescence, agonist mode; 0% DMSO, 100% acetylcholine EC100. 360,000 tested, 0.33% active;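 active = activation above the run's mean compound activation plus 3 SD, cut at about 16% in these data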;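 note: peak over basal fluorescence ratio within a 140 s kinetic read after compound addition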
CHO-K1 Ca antag – M1 antagonist counterscreen hit in parental CHO-K1 cells; ATP-induced calcium, Fluo-8 fluorescence; inhibition, % at 3 µM; AID 602250; 360,000 tested, 0.6% active;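 active = inhibition above a per-plate cutoff, the plate's mean sample inhibition plus 3 SD, cut at about 24% in these data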;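 note: 0% = DMSO plus EC80 ATP and 100% = DMSO alone without ATP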
CHRM1 antagonist – antagonists of human M1 muscarinic receptor; AID 588852; P11229; CHO-K1 hM1, Fluo-8 calcium fluorescence, ACh EC80 antagonist; inhibition, % at 3 µM; 360,000 tested, 1.3% active;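 active = percent inhibition above its own plate's cutoff, namely the mean of that plate's compound wells plus 3 SD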;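 note: peak over basal fluorescence ratio during 140 s after agonist addition; 0% = ACh EC80 plus DMSO and 100% = DMSO alone without agonist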
Numbers without * were called inactive.

SMILES	M1 PAM	M1 ag parental	M1 PAM parental	M1 ag	CHO-K1 Ca antag	CHRM1 antagonist
O=C(c1ccc(Cl)cc1)C(CN1CCCC1)c1ccccc1 (stereo unspecified)	-25.2	0.5	-2.9	-9.0	3.6	38.4*
CCN(CC)CC(=O)N1c2ccccc2Sc2ccc(Cl)cc21	-19.7	0.5	-8.0	-3.7	-8.2	99.2*
COC(=O)c1ccc(N)nc1	-1.0	0.1	-10.5	21.5*	1.5	-2.4
CCC(C)NCCCOc1cc(Cl)ccc1Cl (stereo unspecified)	-13.6	0.5	4.1	-3.7	8.8	32.8*
O=S(=O)(c1ccc(Cl)cc1)N1CCN(C(=S)Nc2ccccc2F)CC1	8.0	17.1*	8.4	0.6	-3.8	3.2
CCCS(=O)(=O)NC(=O)C1(C)CCCN(C(=O)c2ccccc2Br)C1 (stereo unspecified)	4.9	0.0	-6.6	-1.3	1.4	-3.0
Cc1sc(NC(=O)CSC2=NCCS2)nc1-c1ccccc1	-1.8	0.5	6.3	-4.3	0.9	-23.6
O=C(COC(=O)C1CC2CCCC(C1)C2=O)NC1CCCCC1 (stereo unspecified)	8.0	0.8	24.6	-5.1	-21.7	-12.0
c1ccc(CSc2nnc(-c3ccncc3)o2)cc1	15.5	0.2	-5.7	0.1	1.8	-1.8
C[C@@]12C(=O)Nc3ccc(Br)cc3C(=O)N1[C@H]1c3ccccc3OC[C@@H]1[C@@H]2c1ccccc1	-13.8	0.5	12.4	-3.8	-6.7	26.6*
C/C(=N\NC(=O)c1ccccc1)c1ccc(-n2ccnc2)cc1	-5.6	-0.1	-14.2	-5.2	27.9*	9.7
COC(=O)CCCCCCCCC(O)C[N+]1(C)CCOCC1 (stereo unspecified)	-6.3	-0.1	-8.2	-9.2	7.2	10.1
CCN(CC)CCNC(=O)c1ccc(NC(=O)c2cn(-c3ccccc3)nc2-c2cccs2)cc1	-27.8	2.5	25.0	-9.4	-3.5	61.2*
O=C(CSc1nc2ccccc2c(=O)n1-c1ccc(F)cc1)Nc1cc(S(=O)(=O)N2CCOCC2)ccc1Cl	-5.6	0.8	3.3	1.2	-9.2	4.5
Cn1nc(C(F)(F)F)c(/C=N/OC(=O)c2ccccc2)c1SCc1ccccc1Cl	-20.8	-0.1	4.2	-4.9	-8.1	41.2*
O=S(=O)(NC1CCCC1)c1ccc(F)cc1F	3.1	2.1	-5.1	-7.2	-3.9	-2.3
CC(C)(C)NC(=O)c1cc([N+](=O)[O-])ccc1N1CCCCC1	-2.7	-0.5	-9.0	-8.9	6.3	-0.9
Cc1ccc(SCCC(=O)Nc2cccc(N(C)S(C)(=O)=O)c2)cc1	8.9	25.0*	-1.6	0.2	41.8*	-3.3
Cc1cc2ncn(C3CC(=O)N(C)C3=O)c2cc1C (stereo unspecified)	8.8	-0.1	6.7	-4.5	-7.3	-8.6
N/C(=N\OCc1ccc([N+](=O)[O-])cc1)c1ccncc1	-5.8	-0.6	-9.7	-2.6	29.8*	6.7
Cc1c(C(=O)NCCC2=CCCCC2)oc2ccc(S(=O)(=O)N3CCOCC3)cc12	-13.6	6.0	11.1	3.0	9.7	42.3*
CCCCCC(O)(CCN1CCCCC1)c1ccc(OCC)cc1 (stereo unspecified)	-32.1	0.6	-4.1	-13.5	2.2	99.1*
O=C(C[n+]1cccc(Br)c1)c1ccc(-c2ccccc2)cc1	-27.4	2.9	13.3	-11.1	0.0	38.4*
O=C(Cn1c(C(F)(F)F)nc2ccccc21)N/N=C/c1ccco1	12.9	17.4*	10.2	-10.4	11.0	-5.9
CCOC(=O)C1CCN(C(=O)CN2C(=O)COc3ccc(C(C)(C)C)cc32)CC1	1.7	4.7	18.3	-1.5	-15.0	-1.8
CCN1C(=O)S/C(=C/c2c(OCc3ccc(C(=O)O)cc3)ccc3ccccc23)C1=O	15.8	1.8	19.5	29.1*	-9.7	-0.4
Cc1ccc(NC(=O)CN(C)C(=O)Cc2c[nH]c3ccccc23)cc1	3.1	0.6	6.6	-3.6	-4.1	-6.5
CN(C(=O)C(Cl)Cl)C1CC2C=CC1C2 (stereo unspecified)	12.1	16.1*	20.7	-4.1	-7.8	-13.3
